# Reference: PubChem BioAssay (EPA / NIEHS)
# Active and inactive are the calls of the source. How the source made its calls: active means hit-call score of the fitted dose curve at least 0.9, where 1 is the maximum; inactive means score below 0.9.
# Key:
# [1] = ATG_E_Box_CIS: Attagene CIS-FACTORIAL HepG2 Assay for human Enhancer Box (E-box) (AID 2282936); settings: HepG2 E-box cis-reporter transcription, actives raise or lower the signal
# Method in brief: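 Measured 24 h post-dosing in HepG2 cells transfected with multiple cis-regulated reporter units, signal being reporter mRNA induction detected by fluorescent RT-PCR with capillary electrophoresis; gain or loss fitted against DMSO.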
# [2] = ATG_M_61_CIS: Attagene CIS-FACTORIAL HepG2 Assay for M61 Transcription Factor (Internal Marker) (AID 2282937); settings: HepG2 Attagene CIS-FACTORIAL M61 internal marker reporter; actives raise or lower the signal
# Method in brief: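 HepG2 cells transiently transfected with multiplexed cis-promoter reporter units reporting endogenous transcription factor activity, measured 24 h after dosing. Reporter mRNA quantified by RT-PCR and capillary electrophoresis; bidirectional fit against DMSO baseline.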
# [3] = ATG_EGR_CIS: Attagene CIS-FACTORIAL HepG2 Assay for human Early Growth Response 1 (EGR1) (AID 2282938); settings: HepG2 Attagene CIS-FACTORIAL EGR reporter mRNA; actives raise or lower the signal
# Method in brief: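 HepG2 cells transiently transfected with cis-element-driven multiplexed reporter units, dosed for 24 h. EGR1-element reporter mRNA quantified by RT-PCR, 6-FAM labelling, HpaI digestion and capillary electrophoresis; bidirectional fit versus DMSO.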
# [4] = ATG_M_19_CIS: Attagene CIS-FACTORIAL HepG2 Assay for M19 Transcription Factor (Internal Marker) (AID 2282939); settings: HepG2 Attagene CIS-FACTORIAL M19 internal marker reporter; actives raise or lower the signal
# Method in brief: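 Transfect HepG2 with MRTU reporter library → dose chemical, 24 h → isolate total RNA, reverse-transcribe with oligo(dT) → PCR, 6-FAM label, HpaI cut (2 h, 37 C) → capillary electrophoresis. Bidirectional fit vs DMSO.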
# [5] = ATG_Ets_CIS: Attagene CIS-FACTORIAL HepG2 Assay for human Erythroblast Transformation Specific (ETS) (AID 2282941); settings: HepG2 ETS cis-reporter transcription, actives raise or lower the signal
# Method in brief: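 Endogenous transcription factor activity read as reporter mRNA via RT-PCR and capillary electrophoresis, with gain or loss fitted bidirectionally against DMSO. Human HepG2 liver cells, transiently transfected CIS reporter constructs, 24 h exposure.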
# [6] = biological target: Hepatocyte nuclear factor 3-beta (Homo sapiens) (UniProt Q9Y261); experiment: ATG_FoxA2_CIS: Attagene CIS-FACTORIAL HepG2 Assay for human Forkhead box A2 (FOXA2) (AID 2282942); settings: HepG2 cis-reporter transcription factor activity, 24 h; actives raise or lower the signal
# Method in brief: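 HepG2 transiently transfected with a multiplexed cis-promoter reporter library read endogenous FOXA2 activity. After 24 h compound exposure, reporter mRNA was quantified by RT-PCR, HpaI digestion and capillary electrophoresis. Bidirectional fit against DMSO.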
# [7] = ATG_FoxO_CIS: Attagene CIS-FACTORIAL HepG2 Assay for human Forkhead box O (FoxO) (AID 2282943); settings: HepG2 Attagene cis-reporter, FoxO element, mRNA; actives raise or lower the signal
# Method in brief: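 24 h chemical exposure, HepG2 with transient cis-MRTU transfection. RNA extraction, oligo(dT) RT, reporter-specific PCR, primer-extension labelling, HpaI digestion, CE fragment analysis; bidirectional fit, DMSO baseline.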
# [8] = ATG_GATA_CIS: Attagene CIS-FACTORIAL HepG2 Assay for human GATA Binding Protein (AID 2282944); settings: HepG2 GATA cis-element reporter, Attagene multiplex mRNA; actives raise or lower the signal
# Method in brief: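 Transient MRTU transfection, HepG2, 24 h compound exposure. Total RNA → oligo(dT) RT → PCR → 6-FAM primer extension → HpaI cut → CE. Bidirectional fit vs DMSO.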
# [9] = ATG_GLI_CIS: Attagene CIS-FACTORIAL HepG2 Assay for human Zinc Finger Protein GLI1 (AID 2282945); settings: HepG2, Attagene cis-factorial reporter mRNA, GLI element; actives raise or lower the signal
# Method in brief: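 HepG2 cells transiently transfected with cis-promoter multiplexed reporter units report endogenous transcription factor activity. After 24 h chemical exposure, reporter mRNA was quantified by RT-PCR, 6-FAM labelling, HpaI digestion and capillary electrophoresis, with bidirectional fitting against DMSO.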
# [10] = ATG_GRE_CIS: Attagene CIS-FACTORIAL HepG2 Assay for human Glucocorticoid Response Elements (GRE) (AID 2282947); settings: HepG2 GRE cis-reporter, Attagene multiplex mRNA; actives raise or lower the signal
# Method in brief: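 HepG2, transient cis-reporter transfection, 24 h. Reporter mRNA: RT-PCR then CE, fluorescence. Fit both directions vs DMSO.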
# [11] = ATG_ISRE_CIS: Attagene CIS-FACTORIAL HepG2 Assay for human Interferon Regulatory Factor 1 (IRF1) binding to an Interferon-Stimulated Response Element (ISRE) (AID 2282948); settings: HepG2 ISRE cis-reporter (Attagene), mRNA transcription readout; actives raise or lower the signal
# Method in brief: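 Endogenous transcription factor activity read as reporter transcript abundance via RT-PCR and capillary electrophoresis. HepG2 cells transiently transfected, 24 h chemical exposure. Gain or loss fitted against DMSO baseline.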
# [12] = ATG_M_32_CIS: Attagene CIS-FACTORIAL HepG2 Assay for M32 Transcription Factor (Internal Marker) (AID 2282949); settings: HepG2 Attagene cis-factorial M32 reporter, mRNA; actives raise or lower the signal;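 further: background control marker of the multiplexed CIS panel rather than a real target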
# Method in brief: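 Using DMSO as baseline, bidirectional curve fits were applied to reporter mRNA signals. These came from transiently transfected HepG2 cells exposed for 24 h, with RNA analysed by RT-PCR, FAM primer extension, HpaI digestion and CE.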
# [13] = ATG_M_06_CIS: Attagene CIS-FACTORIAL HepG2 Assay for M06 Transcription Factor (Internal Marker) (AID 2282950); settings: HepG2 Attagene CIS-FACTORIAL M06 internal marker reporter; actives raise or lower the signal
# Method in brief: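 Read-out is fluorescence of labelled reporter cDNA fragments resolved by capillary electrophoresis after RT-PCR. Cells: HepG2 carrying transfected cis-promoter reporter units, treated 24 h. Gain or loss of signal fitted relative to DMSO.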
# [14] = biological target: Hepatocyte nuclear factor 6 (Homo sapiens) (UniProt Q9UBC0); experiment: ATG_HNF6_CIS: Attagene CIS-FACTORIAL HepG2 Assay for human Hepatocyte Nuclear Factor 6 (HNF6) (AID 2282952); settings: HepG2 Attagene cis-factorial HNF6 reporter transcription; actives raise or lower the signal
# Method in brief: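 Using cis-element reporters in HepG2 liver cells, the assay tracks endogenous factor-driven transcription 24 h post-dosing. Signal comes from 6-FAM-labelled, HpaI-digested RT-PCR fragments, with gain or loss scored against DMSO.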
# [15] = ATG_MRE_CIS: Attagene CIS-FACTORIAL HepG2 Assay for human Metal Responsive Element (MRE) (AID 2282954); settings: HepG2 MRE cis-reporter transcription, Attagene multiplex; actives raise or lower the signal
# Method in brief: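 Readout: capillary electrophoresis of 6-FAM-labelled, HpaI-digested RT-PCR reporter products. System: HepG2 cells carrying transient multiplexed cis reporters, dosed 24 h. Analysis: bidirectional fit, DMSO baseline.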
# [16] = ATG_PBREM_CIS: Attagene CIS-FACTORIAL HepG2 Assay for human Phenobarbital-responsive Enhancer Module (PBREM) (AID 2282955); settings: HepG2 PBREM cis-reporter, Attagene multiplexed transcription; actives raise or lower the signal
# Method in brief: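 HepG2 cells transiently transfected with multiple cis-regulated reporter units measure endogenous transcription factor activity; 24 h compound exposure. Reporter mRNA quantified by RT-PCR, fluorescent labelling, HpaI digestion and capillary electrophoresis; bidirectional fit versus DMSO.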
# [17] = biological target: Paired box protein Pax-6 (Homo sapiens) (UniProt P26367); experiment: ATG_Pax6_CIS: Attagene CIS-FACTORIAL HepG2 Assay for human Paired Box 6 (PAX6) (AID 2282956); settings: HepG2 CIS-FACTORIAL PAX6 reporter transcription, RNA readout; actives raise or lower the signal
# Method in brief: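 Read-out is reporter transcript level, measured by RT-PCR with fluorescent primer extension and capillary electrophoresis after 24 h dosing of transfected HepG2 cells. Activity in either direction fitted relative to DMSO control.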
# [18] = biological target: Hypoxia-inducible factor 1-alpha (Homo sapiens) (UniProt Q16665); experiment: ATG_HIF1a_CIS: Attagene CIS-FACTORIAL HepG2 Assay for human Hypoxia Inducible Factor 1 (HIF1A) (AID 2282951); settings: HepG2 Attagene cis-factorial HIF1a reporter transcription; actives raise or lower the signal
# Method in brief: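 HepG2 cells transiently transfected with multiple cis-regulated reporter transcription units measure endogenous transcription factor activity. After 24 h exposure, reporter mRNA is quantified by RT-PCR with 6-FAM labelling, HpaI digestion and capillary electrophoresis. Bidirectional fitting against DMSO.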
# [19] = biological target: Heat shock factor protein 1 (Homo sapiens) (UniProt Q00613); experiment: ATG_HSE_CIS: Attagene CIS-FACTORIAL HepG2 Assay for human Heat Shock Transcription Factor 1 (HSE) (AID 2282953); settings: HepG2 HSE cis-reporter, Attagene RNA transcription; actives raise or lower the signal
# Method in brief: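 HepG2, transient MRTU transfection, cis-promoter reporters (endogenous TF activity). 24 h compound. RNA → oligo(dT) RT → PCR → 6-FAM primer extension → HpaI cut → CE. Bidirectional fit vs DMSO.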
# Sequence of Hepatocyte nuclear factor 6 (Homo sapiens) (Q9UBC0 whole entry, looked up, the tested form may be a part): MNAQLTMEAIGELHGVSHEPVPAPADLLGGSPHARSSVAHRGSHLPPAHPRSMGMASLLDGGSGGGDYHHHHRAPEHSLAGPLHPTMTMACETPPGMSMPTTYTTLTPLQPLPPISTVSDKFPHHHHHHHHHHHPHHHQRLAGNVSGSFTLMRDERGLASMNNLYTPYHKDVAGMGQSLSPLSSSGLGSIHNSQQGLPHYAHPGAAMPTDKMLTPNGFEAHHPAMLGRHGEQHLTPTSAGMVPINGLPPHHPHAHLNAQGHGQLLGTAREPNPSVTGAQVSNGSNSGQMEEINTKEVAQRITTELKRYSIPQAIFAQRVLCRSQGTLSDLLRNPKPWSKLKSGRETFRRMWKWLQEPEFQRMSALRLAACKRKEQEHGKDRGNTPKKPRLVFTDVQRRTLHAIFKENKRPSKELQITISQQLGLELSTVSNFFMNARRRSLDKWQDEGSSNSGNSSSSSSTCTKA
# Sequence of Hepatocyte nuclear factor 3-beta (Homo sapiens) (Q9Y261 whole entry, looked up): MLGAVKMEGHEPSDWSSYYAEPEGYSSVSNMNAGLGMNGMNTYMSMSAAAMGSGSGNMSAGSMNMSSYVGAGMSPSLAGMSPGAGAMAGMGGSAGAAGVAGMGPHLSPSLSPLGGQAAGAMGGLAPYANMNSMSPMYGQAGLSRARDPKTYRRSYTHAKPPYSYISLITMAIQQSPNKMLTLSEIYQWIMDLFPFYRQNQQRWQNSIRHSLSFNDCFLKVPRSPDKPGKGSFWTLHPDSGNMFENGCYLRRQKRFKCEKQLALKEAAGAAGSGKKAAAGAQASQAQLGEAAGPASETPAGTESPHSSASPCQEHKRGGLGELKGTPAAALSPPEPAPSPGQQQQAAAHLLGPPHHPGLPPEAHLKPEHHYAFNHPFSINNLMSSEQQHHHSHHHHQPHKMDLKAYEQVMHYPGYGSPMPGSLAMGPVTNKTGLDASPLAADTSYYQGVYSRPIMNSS
# Sequence of Paired box protein Pax-6 (Homo sapiens) (P26367 whole entry, looked up): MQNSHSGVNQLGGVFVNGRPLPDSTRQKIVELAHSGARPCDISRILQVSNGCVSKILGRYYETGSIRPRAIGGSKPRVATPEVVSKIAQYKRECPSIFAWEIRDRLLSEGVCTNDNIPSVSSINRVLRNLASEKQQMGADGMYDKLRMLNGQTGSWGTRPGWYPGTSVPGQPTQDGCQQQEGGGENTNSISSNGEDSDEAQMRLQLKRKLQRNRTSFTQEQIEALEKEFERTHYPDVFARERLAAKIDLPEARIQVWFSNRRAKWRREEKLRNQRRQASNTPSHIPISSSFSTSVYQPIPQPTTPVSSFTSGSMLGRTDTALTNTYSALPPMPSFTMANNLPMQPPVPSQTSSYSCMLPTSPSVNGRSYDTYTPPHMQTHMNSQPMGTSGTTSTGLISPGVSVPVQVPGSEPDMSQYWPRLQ
# Sequence of Hypoxia-inducible factor 1-alpha (Homo sapiens) (Q16665 whole entry, looked up): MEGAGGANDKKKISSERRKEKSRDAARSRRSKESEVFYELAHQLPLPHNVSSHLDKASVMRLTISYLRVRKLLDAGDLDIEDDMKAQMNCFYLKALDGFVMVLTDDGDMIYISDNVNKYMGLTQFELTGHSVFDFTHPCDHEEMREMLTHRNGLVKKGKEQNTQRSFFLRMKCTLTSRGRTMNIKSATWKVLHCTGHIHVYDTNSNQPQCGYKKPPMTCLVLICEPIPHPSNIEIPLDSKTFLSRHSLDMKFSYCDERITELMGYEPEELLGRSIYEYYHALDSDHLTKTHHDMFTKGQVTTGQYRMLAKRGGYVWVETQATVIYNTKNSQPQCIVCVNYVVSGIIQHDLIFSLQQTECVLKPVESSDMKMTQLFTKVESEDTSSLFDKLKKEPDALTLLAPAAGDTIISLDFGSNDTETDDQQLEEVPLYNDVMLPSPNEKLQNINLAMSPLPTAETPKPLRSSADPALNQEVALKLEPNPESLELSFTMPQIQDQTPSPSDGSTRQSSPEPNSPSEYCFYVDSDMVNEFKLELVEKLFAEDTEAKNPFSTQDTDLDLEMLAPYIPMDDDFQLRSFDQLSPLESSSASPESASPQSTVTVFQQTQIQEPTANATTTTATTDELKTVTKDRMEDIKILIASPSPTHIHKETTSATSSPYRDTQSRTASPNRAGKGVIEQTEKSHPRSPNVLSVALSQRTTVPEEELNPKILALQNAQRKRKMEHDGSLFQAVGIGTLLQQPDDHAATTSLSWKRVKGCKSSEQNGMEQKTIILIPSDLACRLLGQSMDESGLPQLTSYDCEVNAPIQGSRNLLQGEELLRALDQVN
# Sequence of Heat shock factor protein 1 (Homo sapiens) (Q00613 whole entry, looked up): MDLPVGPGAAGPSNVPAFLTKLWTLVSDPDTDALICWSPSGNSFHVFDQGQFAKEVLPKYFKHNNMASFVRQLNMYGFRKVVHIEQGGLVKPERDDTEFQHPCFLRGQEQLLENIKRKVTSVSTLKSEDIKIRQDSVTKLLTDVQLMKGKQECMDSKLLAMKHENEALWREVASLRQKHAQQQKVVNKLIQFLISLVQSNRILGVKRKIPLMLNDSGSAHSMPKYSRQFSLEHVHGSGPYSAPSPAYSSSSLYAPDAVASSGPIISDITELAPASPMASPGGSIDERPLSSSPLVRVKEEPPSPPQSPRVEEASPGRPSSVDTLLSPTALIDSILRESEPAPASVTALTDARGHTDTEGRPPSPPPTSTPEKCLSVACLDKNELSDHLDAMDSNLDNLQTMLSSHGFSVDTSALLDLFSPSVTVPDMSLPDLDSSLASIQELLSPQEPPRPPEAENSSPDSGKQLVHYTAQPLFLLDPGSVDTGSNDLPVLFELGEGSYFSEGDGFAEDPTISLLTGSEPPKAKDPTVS
smiles,measurement,setting,value
O=C1CCC(N2C(=O)c3ccccc3C2=O)C(=O)N1 (stereo not drawn),outcome,[1],inactive
same,outcome,[2],inactive
same,outcome,[3],inactive
same,outcome,[4],inactive
same,outcome,[5],inactive
same,outcome,[6],inactive
same,outcome,[7],inactive
same,outcome,[8],inactive
same,outcome,[9],inactive
same,outcome,[10],inactive
same,outcome,[11],inactive
same,outcome,[12],inactive
same,outcome,[13],inactive
same,outcome,[14],inactive
same,outcome,[15],inactive
same,outcome,[16],inactive
same,outcome,[17],inactive
CC(C)CCCCCCCOC(=O)CCCCC(=O)OCCCCCCCC(C)C,outcome,[1],inactive
same,outcome,[2],inactive
same,outcome,[3],inactive
same,outcome,[4],inactive
same,outcome,[5],inactive
same,outcome,[6],inactive
same,outcome,[7],inactive
same,outcome,[8],inactive
same,outcome,[9],inactive
same,outcome,[10],inactive
same,outcome,[11],inactive
same,outcome,[12],inactive
same,outcome,[13],inactive
same,outcome,[18],inactive
same,outcome,[14],inactive
same,outcome,[15],inactive
same,outcome,[16],inactive
same,outcome,[17],inactive
COCCOc1cc2cc(C(=O)NC3CCN(C(C)C)CC3)n(CC(=O)Nc3ccc(Cl)cn3)c2cn1,AC50,[1],100 µM (active)
same,outcome,[2],inactive
same,AC50,[3],123 µM (active)
same,outcome,[4],inactive
same,outcome,[5],inactive
same,outcome,[6],inactive
same,outcome,[7],inactive
same,outcome,[8],inactive
same,outcome,[9],inactive
same,outcome,[10],inactive
same,AC50,[11],139 µM (active)
same,outcome,[12],inactive
same,outcome,[13],inactive
same,AC50,[18],26.2 µM (active)
same,AC50,[14],28.6 µM (active)
same,AC50,[15],135 µM (active)
same,AC50,[17],124 µM (active)
Cc1ccc(C)c(O)c1,outcome,[1],inactive
same,outcome,[2],inactive
same,outcome,[3],inactive
same,outcome,[4],inactive
same,outcome,[5],inactive
same,outcome,[6],inactive
same,outcome,[7],inactive
same,outcome,[8],inactive
same,outcome,[9],inactive
same,outcome,[10],inactive
same,outcome,[11],inactive
same,outcome,[12],inactive
same,outcome,[13],inactive
same,outcome,[18],inactive
same,outcome,[14],inactive
same,outcome,[19],inactive
same,outcome,[15],inactive
same,outcome,[16],inactive
same,outcome,[17],inactive
CN(C)c1ccc(Cc2ccc(N(C)C)cc2)cc1,AC50,[1],31.1 µM (active)
same,outcome,[2],inactive
same,AC50,[3],25.6 µM (active)
same,outcome,[4],inactive
same,outcome,[5],inactive
same,outcome,[6],inactive
same,outcome,[7],inactive
same,outcome,[8],inactive
same,outcome,[9],inactive
same,outcome,[10],inactive
same,outcome,[11],inactive
same,outcome,[12],inactive
same,outcome,[13],inactive
same,outcome,[18],inactive
same,outcome,[14],inactive
same,outcome,[19],inactive
same,AC50,[15],50.3 µM (active)
same,outcome,[17],inactive
CC(C)=CCC/C(C)=C\CO,outcome,[1],inactive
same,outcome,[2],inactive
same,outcome,[3],inactive
same,outcome,[4],inactive
same,outcome,[5],inactive
same,outcome,[6],inactive
same,outcome,[7],inactive
same,outcome,[8],inactive
same,outcome,[9],inactive
same,outcome,[10],inactive
same,outcome,[11],inactive
same,outcome,[12],inactive
same,outcome,[13],inactive
same,outcome,[14],inactive
same,outcome,[15],inactive
same,outcome,[17],inactive
Cc1ccc(O)cc1,outcome,[1],inactive
same,outcome,[2],inactive
same,outcome,[3],inactive
same,outcome,[4],inactive
same,outcome,[5],inactive
same,outcome,[6],inactive
same,outcome,[7],inactive
same,outcome,[8],inactive
same,outcome,[9],inactive
same,outcome,[10],inactive
same,outcome,[11],inactive
same,outcome,[12],inactive
same,outcome,[13],inactive
same,outcome,[14],inactive
same,outcome,[19],inactive
same,outcome,[15],inactive
same,outcome,[16],inactive
same,outcome,[17],inactive
CC(=O)OC[C@H]1O[C@@](COC(C)=O)(O[C@H]2O[C@H](COC(C)=O)[C@@H](OC(C)=O)[C@H](OC(C)=O)[C@H]2OC(C)=O)[C@@H](OC(C)=O)[C@@H]1OC(C)=O,outcome,[1],inactive
same,outcome,[2],inactive
same,outcome,[3],inactive
same,outcome,[4],inactive
same,outcome,[5],inactive
same,outcome,[6],inactive
same,outcome,[7],inactive
same,outcome,[8],inactive
same,outcome,[9],inactive
same,outcome,[10],inactive
same,outcome,[11],inactive
same,outcome,[12],inactive
same,outcome,[13],inactive
same,outcome,[18],inactive
same,outcome,[14],inactive
same,outcome,[19],inactive
same,outcome,[15],inactive
same,outcome,[17],inactive
COCCOCCOCCOC,outcome,[1],inactive
same,outcome,[2],inactive
same,outcome,[3],inactive
same,outcome,[4],inactive
same,outcome,[5],inactive
same,outcome,[6],inactive
same,outcome,[7],inactive
same,outcome,[8],inactive
same,outcome,[9],inactive
same,outcome,[10],inactive
same,outcome,[11],inactive
same,outcome,[13],inactive
same,outcome,[18],inactive
same,outcome,[14],inactive
same,outcome,[19],inactive
same,outcome,[15],inactive
same,outcome,[17],inactive
